Results on 7 molecules are retold here after ChEMBL document CHEMBL1961873, “Compounds: GSK PKIS; Assays: Nanosyn kinase panel” (2012).

Test [1] concerns the target T1, 3-phosphoinositide-dependent protein kinase 1 (Homo sapiens) (UniProt O15530).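 Further: values are mean inhibition of PDK1.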
T1 sequence (whole entry): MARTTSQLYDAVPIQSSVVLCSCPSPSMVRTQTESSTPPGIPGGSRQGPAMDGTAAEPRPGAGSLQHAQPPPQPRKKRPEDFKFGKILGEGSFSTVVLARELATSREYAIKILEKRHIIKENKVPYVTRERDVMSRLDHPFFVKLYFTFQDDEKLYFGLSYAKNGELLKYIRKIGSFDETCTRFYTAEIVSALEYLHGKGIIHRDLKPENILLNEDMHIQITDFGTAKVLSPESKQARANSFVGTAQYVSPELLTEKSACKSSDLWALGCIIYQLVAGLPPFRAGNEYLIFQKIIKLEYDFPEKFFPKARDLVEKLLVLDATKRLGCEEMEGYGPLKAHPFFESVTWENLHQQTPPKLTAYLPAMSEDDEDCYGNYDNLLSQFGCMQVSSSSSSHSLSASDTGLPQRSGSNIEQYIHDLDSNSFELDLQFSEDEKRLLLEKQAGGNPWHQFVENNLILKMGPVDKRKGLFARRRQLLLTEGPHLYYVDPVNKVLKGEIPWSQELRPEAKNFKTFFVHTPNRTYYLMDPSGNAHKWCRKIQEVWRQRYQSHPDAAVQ
The note with it: at 0.1 µM.

For test [2], the target named is cAMP-dependent protein kinase catalytic subunit alpha (Homo sapiens) (UniProt P17612). The note with it: at 0.1 µM.
For test [3] the target is unchanged. The note with it: at 1 µM.
The target in test [4] is Protein kinase C alpha type (Homo sapiens) (UniProt P17252). The note with it: at 0.1 µM.
Test [5] has the same target. The note with it: at 1 µM.
The target in test [6] is Protein kinase C beta type (Homo sapiens) (UniProt P05771). The note with it: at 0.1 µM.
Sequence of Protein kinase C beta type (Homo sapiens) (P05771 2-671 limits assumed): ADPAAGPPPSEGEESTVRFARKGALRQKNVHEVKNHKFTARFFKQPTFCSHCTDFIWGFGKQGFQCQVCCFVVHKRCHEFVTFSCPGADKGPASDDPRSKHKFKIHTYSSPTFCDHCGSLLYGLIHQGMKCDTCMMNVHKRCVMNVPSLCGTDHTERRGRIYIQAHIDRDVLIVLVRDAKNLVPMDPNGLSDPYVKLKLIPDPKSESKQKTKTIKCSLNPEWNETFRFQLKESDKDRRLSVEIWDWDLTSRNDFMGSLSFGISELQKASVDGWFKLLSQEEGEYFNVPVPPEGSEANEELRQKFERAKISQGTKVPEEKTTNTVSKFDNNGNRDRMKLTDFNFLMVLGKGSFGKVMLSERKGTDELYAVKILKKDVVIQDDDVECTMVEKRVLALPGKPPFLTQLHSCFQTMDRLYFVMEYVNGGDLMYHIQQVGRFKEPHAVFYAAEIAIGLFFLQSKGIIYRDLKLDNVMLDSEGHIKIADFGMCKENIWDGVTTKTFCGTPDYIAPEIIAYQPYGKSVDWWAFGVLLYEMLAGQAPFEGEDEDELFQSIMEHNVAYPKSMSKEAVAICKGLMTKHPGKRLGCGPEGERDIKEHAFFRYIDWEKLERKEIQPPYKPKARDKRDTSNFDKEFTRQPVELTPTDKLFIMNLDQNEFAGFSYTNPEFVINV
Test [7] has the same target. The note with it: at 1 µM.
For test [8], the target named is Protein kinase C eta type (Homo sapiens) (UniProt P24723). The note with it: at 0.1 µM.
Sequence of Protein kinase C eta type (Homo sapiens) (P24723 whole entry): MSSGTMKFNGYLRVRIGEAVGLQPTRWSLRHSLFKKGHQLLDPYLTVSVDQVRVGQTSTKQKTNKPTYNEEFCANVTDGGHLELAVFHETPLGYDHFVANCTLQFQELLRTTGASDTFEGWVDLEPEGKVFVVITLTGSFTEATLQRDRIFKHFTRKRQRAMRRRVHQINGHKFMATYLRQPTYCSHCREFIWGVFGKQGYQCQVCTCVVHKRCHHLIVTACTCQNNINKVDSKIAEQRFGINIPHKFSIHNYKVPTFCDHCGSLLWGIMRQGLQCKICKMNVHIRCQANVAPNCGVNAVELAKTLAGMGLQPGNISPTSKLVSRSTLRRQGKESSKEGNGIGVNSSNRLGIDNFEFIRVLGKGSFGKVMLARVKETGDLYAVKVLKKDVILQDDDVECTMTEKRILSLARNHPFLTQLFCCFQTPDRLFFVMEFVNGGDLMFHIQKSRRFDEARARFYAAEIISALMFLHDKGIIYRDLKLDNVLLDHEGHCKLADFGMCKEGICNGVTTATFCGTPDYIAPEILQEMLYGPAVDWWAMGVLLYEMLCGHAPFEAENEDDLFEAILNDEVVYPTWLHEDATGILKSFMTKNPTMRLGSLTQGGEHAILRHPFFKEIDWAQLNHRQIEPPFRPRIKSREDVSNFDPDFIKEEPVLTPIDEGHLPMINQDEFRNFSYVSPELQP
The target is the same in test [9]. The note with it: at 1 µM.
The target in test [10] is Protein kinase C gamma type (Homo sapiens) (UniProt P05129). The note with it: at 0.1 µM.
The target is the same in test [11]. The note with it: at 1 µM.
Test [12] has as its target T2, Protein kinase C iota type (Homo sapiens) (UniProt P41743).
T2 sequence (whole entry): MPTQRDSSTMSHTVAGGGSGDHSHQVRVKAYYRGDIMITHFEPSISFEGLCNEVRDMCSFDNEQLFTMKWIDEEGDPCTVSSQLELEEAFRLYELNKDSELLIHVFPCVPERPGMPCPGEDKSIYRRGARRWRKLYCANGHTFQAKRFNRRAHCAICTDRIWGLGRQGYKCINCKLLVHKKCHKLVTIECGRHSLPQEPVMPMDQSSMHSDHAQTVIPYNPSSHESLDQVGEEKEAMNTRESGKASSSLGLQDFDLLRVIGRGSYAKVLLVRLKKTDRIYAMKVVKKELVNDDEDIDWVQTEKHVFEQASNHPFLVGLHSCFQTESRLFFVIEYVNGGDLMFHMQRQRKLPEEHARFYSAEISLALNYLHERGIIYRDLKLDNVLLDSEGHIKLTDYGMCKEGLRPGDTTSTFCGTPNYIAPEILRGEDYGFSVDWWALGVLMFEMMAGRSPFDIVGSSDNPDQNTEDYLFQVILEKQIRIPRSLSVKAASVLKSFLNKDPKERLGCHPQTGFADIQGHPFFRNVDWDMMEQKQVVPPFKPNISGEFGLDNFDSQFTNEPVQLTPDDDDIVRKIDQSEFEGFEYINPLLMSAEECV
The note with it: at 0.1 µM.

The target in test [13] is T2, Protein kinase C iota type (Homo sapiens). The note with it: at 1 µM.
In test [14] the target is Protein kinase C theta type (Homo sapiens) (UniProt Q04759). The note with it: at 0.1 µM.
Sequence of Protein kinase C theta type (Homo sapiens) (Q04759 whole entry, looked up): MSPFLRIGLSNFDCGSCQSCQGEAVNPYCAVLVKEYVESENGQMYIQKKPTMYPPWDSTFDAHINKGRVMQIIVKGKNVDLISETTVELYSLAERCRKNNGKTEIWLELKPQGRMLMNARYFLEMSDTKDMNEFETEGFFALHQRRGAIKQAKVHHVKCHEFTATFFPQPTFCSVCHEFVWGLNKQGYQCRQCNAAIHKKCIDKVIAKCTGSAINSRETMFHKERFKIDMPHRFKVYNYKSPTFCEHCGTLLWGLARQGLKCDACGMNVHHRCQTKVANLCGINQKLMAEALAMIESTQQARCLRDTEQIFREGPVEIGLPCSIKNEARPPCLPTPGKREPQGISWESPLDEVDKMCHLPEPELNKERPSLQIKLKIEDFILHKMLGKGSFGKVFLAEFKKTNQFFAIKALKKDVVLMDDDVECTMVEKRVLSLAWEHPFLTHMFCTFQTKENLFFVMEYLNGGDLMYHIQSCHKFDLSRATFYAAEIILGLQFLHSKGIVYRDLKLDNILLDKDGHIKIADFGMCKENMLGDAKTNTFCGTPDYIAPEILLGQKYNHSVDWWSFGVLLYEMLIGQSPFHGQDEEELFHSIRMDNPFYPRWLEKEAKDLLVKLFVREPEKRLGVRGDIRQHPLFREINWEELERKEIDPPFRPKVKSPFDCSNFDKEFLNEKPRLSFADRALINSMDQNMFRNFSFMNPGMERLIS
Test [15] has the same target. The note with it: at 1 µM.
The target in test [16] is Protein kinase C beta type (Homo sapiens) (UniProt P05771). The note with it: at 0.1 µM. The source holds these as a separate data set.
For test [17] the target is unchanged. The note with it: at 1 µM. This is another data set of the same source.
Test [18] deals with T3, Serine/threonine-protein kinase D1 (Homo sapiens) (UniProt Q15139).
T3 sequence (whole entry): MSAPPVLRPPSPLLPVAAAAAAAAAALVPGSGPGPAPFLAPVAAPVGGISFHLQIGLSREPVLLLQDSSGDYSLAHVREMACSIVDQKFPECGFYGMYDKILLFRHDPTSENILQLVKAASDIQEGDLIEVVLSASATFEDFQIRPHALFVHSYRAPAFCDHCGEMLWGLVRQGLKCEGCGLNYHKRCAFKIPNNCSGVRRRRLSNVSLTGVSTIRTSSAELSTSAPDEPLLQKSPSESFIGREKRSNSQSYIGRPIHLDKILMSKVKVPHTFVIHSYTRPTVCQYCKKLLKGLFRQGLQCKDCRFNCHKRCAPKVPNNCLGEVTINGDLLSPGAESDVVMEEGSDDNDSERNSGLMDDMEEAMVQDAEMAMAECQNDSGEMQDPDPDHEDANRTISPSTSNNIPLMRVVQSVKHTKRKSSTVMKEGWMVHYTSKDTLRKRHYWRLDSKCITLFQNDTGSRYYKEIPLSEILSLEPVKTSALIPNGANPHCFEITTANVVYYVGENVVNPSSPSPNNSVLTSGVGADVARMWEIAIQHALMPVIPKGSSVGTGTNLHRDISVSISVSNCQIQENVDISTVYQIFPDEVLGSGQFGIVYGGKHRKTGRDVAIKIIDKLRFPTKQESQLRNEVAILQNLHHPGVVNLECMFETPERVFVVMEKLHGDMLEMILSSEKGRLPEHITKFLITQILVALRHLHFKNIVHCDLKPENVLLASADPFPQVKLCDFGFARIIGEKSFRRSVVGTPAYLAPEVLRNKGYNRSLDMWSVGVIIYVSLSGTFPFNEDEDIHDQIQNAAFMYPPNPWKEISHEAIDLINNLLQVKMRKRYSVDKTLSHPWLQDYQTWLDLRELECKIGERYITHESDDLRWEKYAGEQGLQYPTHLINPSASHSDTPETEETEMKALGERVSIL
The note with it: at 0.1 µM.

In test [19] the target is T3, Serine/threonine-protein kinase D1 (Homo sapiens). The note with it: at 1 µM.
Test [20] concerns the target T4, Serine/threonine-protein kinase D2 (Homo sapiens) (UniProt Q9BZL6).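 Further: reported percent inhibition values are means, part of the GSK PKIS kinase panel screen.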
T4 sequence (whole entry): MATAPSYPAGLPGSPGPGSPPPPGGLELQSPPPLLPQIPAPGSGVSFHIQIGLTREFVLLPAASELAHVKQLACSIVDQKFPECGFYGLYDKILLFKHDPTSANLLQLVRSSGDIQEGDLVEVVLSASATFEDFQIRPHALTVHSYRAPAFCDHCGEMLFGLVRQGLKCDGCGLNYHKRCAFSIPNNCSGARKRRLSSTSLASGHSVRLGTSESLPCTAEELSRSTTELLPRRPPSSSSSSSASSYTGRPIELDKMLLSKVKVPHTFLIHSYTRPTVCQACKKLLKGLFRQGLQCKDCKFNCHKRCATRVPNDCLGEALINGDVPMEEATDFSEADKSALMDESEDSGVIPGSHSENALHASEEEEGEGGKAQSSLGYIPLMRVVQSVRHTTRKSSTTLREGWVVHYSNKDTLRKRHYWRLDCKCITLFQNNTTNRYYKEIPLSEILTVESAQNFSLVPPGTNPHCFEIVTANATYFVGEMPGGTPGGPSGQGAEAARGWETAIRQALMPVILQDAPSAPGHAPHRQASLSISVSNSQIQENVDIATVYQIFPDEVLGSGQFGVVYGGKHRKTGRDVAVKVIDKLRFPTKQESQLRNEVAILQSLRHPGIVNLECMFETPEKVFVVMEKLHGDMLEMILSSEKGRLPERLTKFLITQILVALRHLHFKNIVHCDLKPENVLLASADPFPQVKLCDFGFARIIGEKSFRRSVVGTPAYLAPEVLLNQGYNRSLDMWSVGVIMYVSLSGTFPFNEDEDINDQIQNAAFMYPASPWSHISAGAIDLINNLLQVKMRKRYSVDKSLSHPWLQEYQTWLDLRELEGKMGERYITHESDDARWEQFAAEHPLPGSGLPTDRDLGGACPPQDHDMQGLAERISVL
The note with it: at 0.1 µM.

With `Cc1ccc2c(-c3ccnc(Nc4ccc5c(c4)OCCO5)n3)c(-c3ccc(C(F)(F)F)cc3)nn2n1`, the inhibition (commonly the change of the read-out against control, counted positive when it falls) is -0.78% in test [1]; 4.47% in test [2]; 7.16% in test [3]; 0.21% in [4]; 1.55% in test [5]; 2.2% in [6]. Further, the inhibition turned out to be 2.03% in [7]; 0.94% in test [8]; 3.26% in test [9]; 1.27% in test [10]; 3.76% in [11]; 0.29% in test [12]. For the same molecule, the inhibition worked out at 1.15% in test [13]; 1.61% in [14]; 2.73% in test [15]; 0.24% in [16]; 2.06% in test [17]; 1.11% in test [18]. Also, the inhibition in [19] turned out to be 3.32%; in test [20], 2.13%.

As to `c1ccc(Nc2ncc(-c3ccccc3)o2)cc1`, the inhibition was 4.59% in test [1]; 2.19% in test [2]; 3.41% in [3]; 1.37% in [4]; 2.47% in test [5]; -0.26% in [6]. In addition, the inhibition is -0.49% in test [7]; 2.48% in [8]; 5.31% in test [9]; 2.57% in test [10]; 4.48% in test [11]; 1.64% in test [12]. For the same molecule, the inhibition amounted to 0.9% in [13]; 1.93% in test [14]; 2.27% in test [15]; 1.46% in [16]; 2.63% in test [17]; 4.37% in test [18]. The inhibition in test [19] is 7.71%; in [20], 4.47%.

`CN(c1ccc(NC(=O)Nc2ccc(OC(F)(F)F)cc2)cc1)c1ccnc(Nc2cccc(S(N)(=O)=O)c2)n1`: the inhibition in [1] was determined as 0.37%; in test [2], 1.4%; in test [3] it was 2.04%; in test [4], 0.02%; in [5], 0.85%; in [6] it was 0.45%. The inhibition in test [7] is 0.52%; in test [8], 0.81%; in test [9], -0.51%; in test [10] it was 2.48%; in test [11], 2.99%; in test [12] it was 0.52%. Further, the inhibition in test [13] is -0.73%; in [14] it was 0.61%; in [15], 0.96%; in test [16] it was -0.08%; in test [17], 0.69%; in [18], 2.95%. Besides, the inhibition in test [19] was 4.48%; in [20], 3.68%.

As for `COc1cc2ncn(-c3cc(OCc4ccccc4S(C)(=O)=O)c(C#N)s3)c2cc1OC`, the inhibition came to 5.59% in test [1]; 2.29% in [2]; 3.77% in test [3]; 1.33% in test [4]; 2.72% in test [5]; 2.71% in test [6]. The inhibition in test [7] was 5.16%; in [8] it was 0.91%; in [9], -1.63%; in test [10], 1.77%; in test [11] it was 6.46%; in test [12], 2.06%. The inhibition in [13] was found to be 3.79%; in [14] it was 2.44%; in [15] it was 3.61%; in test [16], 1.55%; in test [17], 4.05%; in test [18] it was 2.92%. The values for the inhibition in test [19] and in test [20] were 5.45% and 3.97%, respectively.

Turning to `N#Cc1cccc(Nc2nccc(-c3cnn4ncccc34)n2)c1`, the inhibition worked out at 2.83% in test [1]; 2.6% in test [2]; 12.8% in [3]; 26.2% in test [4]; 72.8% in test [5]; 2.69% in test [6]. The inhibition in [7] worked out at 20%; in [8] it was 7.07%; in test [9] it was 31.9%; in test [10], 6.2%; in [11], 31.2%; in test [12] it was 0.78%. Moreover, the inhibition in [13] is 1.84%; in test [14] it was 3.95%; in [15], 14.2%; in [16], 6.33%; in [17], 30.2%; in [18], 7.68%. Moreover, the inhibition in test [19] was found to be 49.5%; in [20] it was 7.36%.

Regarding `NS(=O)(=O)c1ccc(N/N=C2\C(=O)Nc3ccc(Cl)cc32)cc1`, the inhibition worked out at 2.36% in [1]; 3.49% in test [2]; 4.12% in test [3]; 0.69% in test [4]; 1.45% in test [5]; 1.35% in [6]. The inhibition was 2.75% in test [7]; 4.13% in test [8]; 4.71% in [9]; -1.84% in test [10]; 4.85% in [11]; 1.02% in [12]. For the same molecule, the inhibition in test [13] amounted to 0.75%; in [14], 2.29%; in test [15], 4.86%; in test [16], 0.92%; in [17] it was 1.29%; in test [18] it was 2.46%. Besides, the inhibition in test [19] was determined as 7.47%; in test [20] it was 3.87%.

As for `NC(=O)c1sc(-n2cnc3ccccc32)cc1OCc1ccccc1Br`, the inhibition in test [1] was 1.27%; in [2], 1.4%; in [3], 4.48%; in test [4], 1.58%; in test [5], 2.92%; in test [6], -0.55%. The inhibition in [7] amounted to 0.73%; in test [8], 5.09%; in test [9], 2.7%; in test [10], 1.38%; in test [11], 3.85%; in test [12], 1.56%. Moreover, the inhibition was -0.46% in test [13]; 1.86% in test [14]; 2.63% in test [15]; 1.02% in [16]; 2.96% in [17]; 5.36% in [18]. For the same molecule, the inhibition was 9.59% in test [19] and 7.73% in test [20].
